For 40 compounds, growth results are on record in PubChem BioAssay (NCI).

The panel holds about 83,000 compounds, 20% with a hit somewhere; the sample as a whole holds those more often.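 Each cell line was grown in a 96-well plate and treated with one concentration of compound for 48 hours. Values below 10 were considered active.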 Active and inactive are the calls of the source.

The subject of the assay is HL-60(TB) leukemia. Description: NCI-60 one-dose screen, 48 h (100 = growth as untreated, 0 = no growth, -100 = all killed). The note with it: 10 µM unless noted.
As for `CCN(CC)C(=O)N/C(N)=N/c1nc2ccccc2s1`, the growth is 52.1% (inactive).
The same measure for `COc1cc(C2CC(c3cc(OC)c(OC)c(OC)c3)=NN2C(C)=O)ccc1OCc1ccccc1` (stereo not given): 21.5% (inactive); for `COc1ccc(N2N=C(c3ccc4c(c3)OCCO4)CC2c2cccc(NC(=O)CCCNS(=O)(=O)c3ccc(F)cc3)c2)cc1` (stereo not given): 80.5% (inactive).
For `O=C(CSc1nnc(-c2ccc3nc(-c4ccc(Cl)cc4)[nH]c3c2)o1)Nc1ccc(Br)cc1`, the growth was -22.3% (active).
The same measure for `O=C(COc1ccc(NC(=O)Nc2ccc(Cl)c(Cl)c2)cc1)N=Nc1c(O)[nH]c2ccc(Cl)cc12`: -23% (active); for `COc1ccc2[nH]cc(-c3nnc(N)nc3-c3c[nH]c4ncc(Br)cc34)c2c1`: 103% (inactive); for `O=[N+]([O-])c1cccc(-c2nnc3c(/C=C/c4ccccc4O)nc4ccccc4n23)c1`: 52.5% (inactive).
Regarding `O=C(CNc1nc(-c2ccccc2)cs1)Nc1cccc([N+](=O)[O-])c1`, the growth is -8.94% (active).
Then `C=C1CCC2C3(C)COC(c4ccc(F)cc4)OC3CCC2(C)C1C/C=C1/C(=O)OCC1O` (stereo not given), with 0.0909% (active); and `Nc1cccc(SCc2cc3ccccc3[nH]c2=O)c1`, with 42.2% (inactive).
The same measure for `O=C(Nc1ccc(-c2ccc3c(c2)NC(=O)/C3=C\c2ccc[nH]2)cc1)Nc1ccc(Cl)c(Cl)c1`: 51.8% (inactive); for `CC(=O)c1cc(C(=O)c2ccccc2)n2c1ccc1ccccc12`: 94.7% (inactive).
The same measure for `CC(=O)NNc1ccc2nnc(-c3ccc(Br)cc3)n2n1`: 97.5% (inactive); for `COc1ccc(N=Nc2c(N)nn3c(-c4ccc(F)cc4)ccnc23)cc1`: 95.3% (inactive); for `CCCN(CCC)S(=O)(=O)c1ccc(C(=O)O)cc1.CCCN(CCC)S(=O)(=O)c1ccc(C(=O)O)cc1.[Cl][Pt+2][Cl].[NH2-].[NH2-]`: -2.97% (active).
As for `CC(C)Sc1nc(NC2CC2)c(C#N)c(-c2ccccc2)n1`, the growth is 98.1% (inactive).
Then `C/C(=C\c1ccc(O)cc1O)c1ccc2ccc(O)cc2[o+]1`, with 63.2% (inactive); and `COC(=O)c1cc(C(C)=O)n2c3ccccc3c3ccccc3c12`, with 101% (inactive).
The same measure for `COc1cc(/C=N/NC(=O)c2ccc(OCc3nc4ccc(C)cc4[nH]3)cc2)cc(OC)c1OC`: 33.5% (inactive); for `N#Cc1cc(-c2ccc3ncnc(N4CCc5cc(F)c(Cl)cc54)c3c2)cnc1N`: 36.1% (inactive); for `COC(=O)c1cc(C(=O)C(Br)Br)n2c1ccc1c3ccccc3ccc12`: 76.2% (inactive).
Then `Clc1ccc(-c2nc3c4c(-c5ccccc5)c(-c5ccccc5)n(Cc5ccccc5)c4ncn3n2)cc1`, with -27.7% (active).
As for `CC1=C(C(=O)OCc2ccccc2)C(c2cccc3ccccc23)n2c(nc3ccccc32)N1` (stereo not given), the growth was 1.4% (active).
Then `O=C(N/N=C/c1ccc(Cl)o1)c1[nH]c2ccc(Br)cc2c1-c1ccccc1`, with -42.4% (active); and `N#Cc1c(-c2ccc(Br)cc2)nc2n[nH]c(-c3ccc(Br)cc3)c2c1-c1ccc(F)cc1`, with 80.4% (inactive); and `Cc1cccc(NC(=O)CSc2nc3ccc(F)cc3c(=O)n2-c2ccc(Cl)cc2)c1C`, with 96.4% (inactive).
Then `COc1ccc(NC(=O)[C@@H](N)Cc2ccccc2)cc1C(=O)Nc1cccc(C2CC(=O)c3c(cc(OC)c(OC)c3OC)O2)c1` (stereo not given in full), with 1.01% (active); and `CCCCSc1nc(NCCc2c[nH]c3ccccc23)c(C#N)c(-c2ccccc2)n1`, with 45.8% (inactive).
Then `CC(=O)Nc1ccc(-c2cn(-c3cccc(C(=O)Nc4cc(C(F)(F)F)cc(C(F)(F)F)c4)c3)nn2)cn1`, with -60.5% (active); and `Fc1ccc(/C=C/c2nc3ccccc3n3c(-c4ccc(Cl)cc4)nnc23)cc1`, with 3.61% (active); and `CCCSc1nc(NCCc2c[nH]c3ccccc23)c(C#N)c(-c2ccc(F)cc2)n1`, with 54.2% (inactive).
Take `O=C(CN1C(=O)/C(=C/c2ccccc2F)SC1=S)N1CCOCC1`: the growth was 82.5% (inactive).
Then `COc1c(B(O)O)cccc1-c1nc2ccc3cn[nH]c3c2c2c1CCCC2`, with 47.6% (inactive); and `S=C(Nc1ccccc1)Nc1ccc(OCc2nc3ccc(Cl)cc3[nH]2)cc1`, with 85.2% (inactive).
Then `O=C(N/N=C/c1ccc(Cl)cc1)c1ccc(OCc2nc3ccc(Cl)cc3[nH]2)cc1`, with 81.7% (inactive); and `COC[C@@H](CC(C)C)N=C1NC(=O)/C(=C/c2ccc3ncoc3c2)N1`, with 1.03% (active).
Then `Cn1cc(-c2nc(N)nnc2-c2c[nH]c3ccc(Br)cc23)c2cc(Br)cnc21`, with -35.8% (active); and `C=C1CC[C@@H]2[C@]3(C)COC(c4ccco4)O[C@@H]3CC[C@@]2(C)[C@@H]1C/C=C1/C(=O)OCC1OC(C)=O` (stereo not given in full), with -5.13% (active).
For the compound `Nc1nc2c(F)c(F)c(F)c(F)c2s1`, the growth was 110% (inactive).
For `CC[C@]12C=CCN3CC[C@]4(C(=C(C(=O)OC)C1)Nc1cc(OC)c([C@@H]5[C@H]6O[C@H]6[C@@]6(CC)CC(C(=O)OC)=C7Nc8cc(OC)ccc8[C@@]78CCN5[C@@H]68)cc14)[C@@H]32`, the growth was 25% (inactive).
